Assay results: PubChem BioAssay (Tox21)
Inconclusive results are not listed. Where a call stands in place of a potency, no number is given. A number with no mark means an inactive call. Active and inactive are the calls of the source. Unless noted, calls follow the shape of the dose curve; as a rule, active = well fitted curve in the direction sought with a large enough effect in the repeat runs; inconclusive = weak or mixed curves; inactive = no such curve, though single readings can be large; an effect the other way counts as inactive or inconclusive.

Assays:
[1] = qHTS assay to identify small molecule antagonists of the thyroid receptor (TR) signaling pathway - cell viability counter screen (AID 743064); also: nearly all actives have a fitted effect of over 50% in size; also: potency is read from the fitted curve at half-maximal effect
Method in brief: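 In rat pituitary GH3.TRE-Luc reporter cells co-exposed to compound and 1 nM T3 for 23.5 h, cytotoxicity was assessed with CellTiter-Fluor in the same wells, read by fluorescence.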

[2] = qHTS assay to identify small molecule antagonists of the estrogen receptor alpha (ER-alpha) signaling pathway - cell viability counter screen (AID 743074; calls by dose curve;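 also: HEK293 cells carrying ER-alpha-UAS-bla reporter stimulated with 17beta-estradiol; nearly all actives have a fitted effect of over 45% in size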)
[3] = qHTS assay to identify small molecule antagonists of the estrogen receptor alpha (ER-alpha) signaling pathway using the BG1 cell line - cell viability counter screen (AID 743081);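 also: compound given together with 17beta-estradiol as the ER stimulus; series mostly up to about 70 µM; nearly all actives have a fitted effect of over 45% in size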
Aromatase (Homo sapiens) = Aromatase (Homo sapiens) (UniProt P11511); assay: qHTS assay to identify aromatase inhibitors (AID 743083); also: series mostly up to about 70 µM; nearly all actives have a fitted effect of over 55% in size
[4] = qHTS assay to identify aromatase inhibitors - cell viability counter screen (AID 743084);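 also: cells stimulated with testosterone during compound exposure; nearly all actives have a fitted effect of over 55% in size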
[5] = target: Aryl hydrocarbon receptor (Homo sapiens) (UniProt P35869); assay: qHTS assay to identify small molecule that activate the aryl hydrocarbon receptor (AhR) signaling pathway (AID 743085); also: nearly all actives have a fitted effect of over 15% in size; also: potency is read from the fitted curve at half-maximal effect;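 as to activation: HG2L7.5c1 human HepG2 liver cells with stably integrated DRE-driven firefly reporter; series mostly up to about 70 µM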
Method in brief: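 AhR agonist activity is inferred from enhanced light output of a DRE-controlled firefly luciferase reporter in HepG2 cells, measured with ONE-Glo following 24 h treatment at 37C.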

[6] = qHTS assay to identify small molecule that activate the aryl hydrocarbon receptor (AhR) signaling pathway - cell viability counter screen (AID 743086); also: nearly all actives have a fitted effect of over 45% in size; also: potency is read from the fitted curve at half-maximal effect
Method in brief: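 HepG2-AhR-luc (HG2L7.5c1) cells, 4000/well, treated 24 h at 37 C with compound; viability measured as CellTiter-Fluor fluorescence after 30 min in the same wells as the luciferase read.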

[7] = target: Peroxisome proliferator-activated receptor gamma (Homo sapiens) (UniProt P37231); assay: qHTS assay to identify small molecule agonists of the peroxisome proliferator-activated receptor gamma (PPARg) signaling pathway (AID 743094; active = well fitted activation curve with a large enough effect in the signal ratio in the repeat runs, not every such curve was filed as active; the % refers to the signal ratio)
Method in brief: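 Cells from the PPARg UAS-bla HEK293H line are plated and incubated 5 h at 37C. Compounds in DMSO are pinned in and left 17 h at 37C. LiveBLAzer B/G substrate is then added for 1 h at room temperature before fluorescence is measured.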

[8] = target: Peroxisome proliferator-activated receptor gamma (Homo sapiens) (UniProt P37231); assay: qHTS assay to identify small molecule antagonists of the peroxisome proliferator-activated receptor gamma (PPARg) signaling pathway (AID 743191; calls by dose curve; also: series mostly up to about 63 µM; nearly all actives have a fitted effect of over 30% in size)
Method in brief: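 GeneBLAzer PPARg UAS-bla HEK293H cells, 5 h post-plating, exposed to compounds 17 h at 37C. LiveBLAzer B/G FRET substrate added for 1 h at room temperature; beta-lactamase reporter read by fluorescence intensity.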

[9] = qHTS assay to identify small molecule antagonists of the peroxisome proliferator-activated receptor gamma (PPARg) signaling pathway - cell viability counter screen (AID 743194); also: nearly all actives have a fitted effect of over 55% in size
Method in brief: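 Cytotoxicity counter screen in PPARg-bla HEK293H cells, same wells as reporter assay. Compounds plus 50 nM rosiglitazone (final) for 17 h at 37 C, then viability read by CellTiter-Glo luminescence.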

[10] = qHTS assay for small molecule activators of the heat shock response signaling pathway - cell viability counter screen (AID 743209); also: nearly all actives have a fitted effect of over 50% in size
Method in brief: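 Cytotoxicity counter screen run in parallel with the HSE beta-lactamase reporter, using the same wells. HeLa HSE-bla cells received compound for 5 h at 37 C; ATP-based CellTiter-Glo luminescence was measured after 30 min at room temperature.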

[11] = qHTS assay for small molecule activators of the heat shock response signaling pathway (AID 743210; active = well fitted activation curve with a large enough effect in the signal ratio in the repeat runs, with a control signal flat, not every such curve was filed as active; the % refers to the signal ratio;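 also: HeLa cells with beta-lactamase reporter driven by heat shock elements; series mostly up to about 63 µM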)
Method in brief: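 Beta-lactamase reporter read-out: FRET substrate fluorescence after 2.5 h at RT, following 5 h compound treatment at 37 C of HeLa cells carrying HSE-driven bla reporter; quantitative HTS format.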

[12] = system: thyroid hormone receptor (rat, GH3 cells); assay: qHTS assay to identify small molecule agonists of the thyroid receptor (TR) signaling pathway (AID 743066; calls by dose curve)
[13] = target: Estrogen receptor (Homo sapiens) (UniProt P03372); assay: qHTS assay to identify small molecule agonists of the estrogen receptor alpha (ER-alpha) signaling pathway (AID 743075; calls by dose curve;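 also: HEK293 GripTite cells with ER-alpha and UAS-driven beta-lactamase reporter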)
[14] = target: Estrogen receptor (Homo sapiens) (UniProt P03372); assay: qHTS assay to identify small molecule agonists of the estrogen receptor alpha (ER-alpha) signaling pathway using the BG1 cell line (AID 743079); also: nearly all actives have a fitted effect of over 20% in size; also: potency is read from the fitted curve at half-maximal effect
[15] = qHTS assay to identify small molecule antagonists of the estrogen receptor alpha (ER-alpha) signaling pathway using the BG1 cell line (AID 743080; calls by dose curve;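 also: BG1 cells stimulated with 17beta-estradiol alongside compound; nearly all actives have a fitted effect of over 25% in size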; also: potency is read from the fitted curve at half-maximal effect)
Method in brief: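 Luciferase inhibition measured with ONE-Glo after 30 min at RT in BG1Luc4E2 cells given test compounds and 17beta-estradiol for 21.5 h at 37 C; CellTiter-Fluor viability read in the same wells beforehand.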

[16] = qHTS assay for small molecule agonists of the antioxidant response element (ARE) signaling pathway (AID 743202; active = well fitted activation curve with a large enough effect in the signal ratio in the repeat runs, not every such curve was filed as active; the % refers to the signal ratio; also: potency is read from the fitted curve at half-maximal effect)
Method in brief: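 HepG2 ARE-bla reporter line, 2,000 cells/well; 5 h preincubation 37 C/5% CO2; compound (DMSO) 16 h 37 C; B/G FRET substrate 2 h RT; fluorescence intensity.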

[17] = target: Estrogen receptor (Homo sapiens) (UniProt P03372); assay: qHTS assay to identify small molecule antagonists of the estrogen receptor alpha (ER-alpha) signaling pathway (AID 743069; active = well fitted curve in the direction sought with a large enough effect in the signal ratio in the repeat runs, not every such curve was filed as active; the % refers to the signal ratio)
Method in brief: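 Beta-lactamase FRET fluorescence is read after 2 hr at room temperature with LiveBLAzer B/G substrate. Before that, ER-alpha-bla HEK293 cells sit 4 hr after plating, then receive compound plus 17beta-estradiol and incubate 18 hr at 37C.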

[18] = qHTS assay for small molecule agonists of the antioxidant response element (ARE) signaling pathway - cell viability counter screen (AID 743203; calls by dose curve; also: nearly all actives have a fitted effect of over 55% in size)
Method in brief: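 Cytotoxicity was tested in parallel with the ARE reporter screen. ARE-bla HepG2 cells were exposed to compounds for 16 hrs, and viability was taken from CellTiter-Glo luminescence.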

[19] = qHTS assay to identify small molecule antagonists of the thyroid receptor (TR) signaling pathway (AID 743065)
Method in brief: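 GH3.TRE-Luc rat pituitary cells (two TREs driving luciferase) were dosed with compound, then stimulated with 1 nM T3 (final) for 23.5 h at 37 C. ONE-Glo luminescence was the read-out, with CellTiter-Fluor fluorescence as the cytotoxicity counter-screen.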

Chain of Estrogen receptor (Homo sapiens) (P03372 whole entry, looked up): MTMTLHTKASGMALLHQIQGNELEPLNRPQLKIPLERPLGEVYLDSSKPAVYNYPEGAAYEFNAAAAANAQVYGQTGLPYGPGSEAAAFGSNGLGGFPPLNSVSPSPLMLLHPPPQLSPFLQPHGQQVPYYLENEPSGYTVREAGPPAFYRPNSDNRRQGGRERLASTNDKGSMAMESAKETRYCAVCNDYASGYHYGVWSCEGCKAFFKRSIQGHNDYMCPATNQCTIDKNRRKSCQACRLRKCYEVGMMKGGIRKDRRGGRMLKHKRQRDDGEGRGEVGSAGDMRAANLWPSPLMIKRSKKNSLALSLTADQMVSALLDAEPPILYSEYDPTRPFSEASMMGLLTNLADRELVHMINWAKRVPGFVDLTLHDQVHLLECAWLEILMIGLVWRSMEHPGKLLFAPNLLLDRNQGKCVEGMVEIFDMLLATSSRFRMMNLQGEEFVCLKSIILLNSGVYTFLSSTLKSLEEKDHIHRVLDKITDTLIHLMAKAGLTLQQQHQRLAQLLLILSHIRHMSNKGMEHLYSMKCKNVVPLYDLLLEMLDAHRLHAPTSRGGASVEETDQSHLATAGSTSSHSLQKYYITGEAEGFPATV
Chain of Aromatase (Homo sapiens) (P11511 whole entry, looked up): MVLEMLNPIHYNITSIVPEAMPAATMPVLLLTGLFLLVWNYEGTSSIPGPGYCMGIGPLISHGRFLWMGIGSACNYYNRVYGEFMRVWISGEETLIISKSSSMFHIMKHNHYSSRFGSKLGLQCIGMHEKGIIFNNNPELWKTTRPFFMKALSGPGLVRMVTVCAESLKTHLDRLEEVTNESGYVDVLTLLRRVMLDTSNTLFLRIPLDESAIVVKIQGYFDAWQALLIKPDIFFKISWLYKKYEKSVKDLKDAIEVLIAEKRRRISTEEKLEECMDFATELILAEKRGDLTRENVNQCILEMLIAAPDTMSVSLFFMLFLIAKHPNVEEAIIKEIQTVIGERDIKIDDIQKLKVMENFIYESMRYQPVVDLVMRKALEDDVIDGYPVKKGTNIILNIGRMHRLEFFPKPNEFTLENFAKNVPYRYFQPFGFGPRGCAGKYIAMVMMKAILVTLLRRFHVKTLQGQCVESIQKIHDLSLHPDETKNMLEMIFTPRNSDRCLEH
Chain of Peroxisome proliferator-activated receptor gamma (Homo sapiens) (P37231 whole entry, looked up): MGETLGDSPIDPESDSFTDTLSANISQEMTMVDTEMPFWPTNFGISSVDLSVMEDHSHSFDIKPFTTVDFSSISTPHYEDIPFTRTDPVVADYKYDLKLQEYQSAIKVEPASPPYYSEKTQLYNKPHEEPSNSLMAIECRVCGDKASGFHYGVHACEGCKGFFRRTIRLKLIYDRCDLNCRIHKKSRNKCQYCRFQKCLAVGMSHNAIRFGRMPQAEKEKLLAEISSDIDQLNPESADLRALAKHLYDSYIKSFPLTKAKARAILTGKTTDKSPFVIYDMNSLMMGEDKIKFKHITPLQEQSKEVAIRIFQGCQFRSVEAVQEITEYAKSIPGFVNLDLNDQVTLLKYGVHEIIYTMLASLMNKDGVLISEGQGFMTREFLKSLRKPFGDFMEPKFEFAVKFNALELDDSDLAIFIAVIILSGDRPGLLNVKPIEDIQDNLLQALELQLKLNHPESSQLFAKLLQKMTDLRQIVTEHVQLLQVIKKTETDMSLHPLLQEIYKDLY
Chain of Aryl hydrocarbon receptor (Homo sapiens) (P35869 whole entry, looked up): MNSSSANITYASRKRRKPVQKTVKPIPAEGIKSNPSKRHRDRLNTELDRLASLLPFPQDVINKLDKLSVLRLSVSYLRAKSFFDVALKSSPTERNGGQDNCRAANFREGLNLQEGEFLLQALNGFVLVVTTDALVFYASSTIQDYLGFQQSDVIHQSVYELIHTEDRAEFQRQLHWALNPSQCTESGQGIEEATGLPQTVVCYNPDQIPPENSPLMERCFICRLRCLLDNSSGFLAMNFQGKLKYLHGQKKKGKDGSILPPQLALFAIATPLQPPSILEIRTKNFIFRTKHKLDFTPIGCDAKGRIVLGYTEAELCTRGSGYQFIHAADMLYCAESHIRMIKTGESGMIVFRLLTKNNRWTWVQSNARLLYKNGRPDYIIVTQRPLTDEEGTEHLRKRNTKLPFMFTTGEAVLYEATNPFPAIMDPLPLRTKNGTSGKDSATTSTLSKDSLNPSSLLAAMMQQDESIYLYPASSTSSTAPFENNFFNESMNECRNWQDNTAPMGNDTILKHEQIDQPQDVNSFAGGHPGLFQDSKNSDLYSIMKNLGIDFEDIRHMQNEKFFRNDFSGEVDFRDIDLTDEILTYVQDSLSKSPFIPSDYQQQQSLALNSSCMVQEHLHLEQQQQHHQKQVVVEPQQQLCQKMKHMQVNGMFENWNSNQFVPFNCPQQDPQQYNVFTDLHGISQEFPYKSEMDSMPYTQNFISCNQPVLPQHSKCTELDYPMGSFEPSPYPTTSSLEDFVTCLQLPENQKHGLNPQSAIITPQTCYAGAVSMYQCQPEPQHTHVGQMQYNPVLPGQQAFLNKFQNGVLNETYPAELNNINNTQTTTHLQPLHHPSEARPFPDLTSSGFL

Row | Compound | Potency [1] | outcome [2] | outcome [3] | Potency (Aromatase (Homo sapiens)) | Potency [4] | Potency [5] | Potency [6] | outcome [7] | Potency [8] | outcome [9] | outcome [10] | outcome [11] | outcome [12] | outcome [13] | Potency [14] | Potency [15] | Potency [16] | outcome [17] | outcome [18] | Potency [19]
1 | C=C(C)C(=O)OCCNC(C)(C)C | inactive | inactive | inactive | inactive | inactive | inactive | inactive | inactive | inactive | inactive | inactive | inactive | – | – | – | – | – | – | – | –
2 | CC(C(=O)O)c1ccc2c(c1)CC(=O)c1ccccc1S2 (stereo not given) | inactive | inactive | – | inactive | inactive | inactive | inactive | – | – | inactive | inactive | inactive | inactive | inactive | inactive | inactive | inactive | – | – | –
3 | Cc1ccc(C=O)cc1C | inactive | inactive | inactive | inactive | inactive | inactive | inactive | – | inactive | inactive | inactive | inactive | – | inactive | inactive | inactive | inactive | inactive | inactive | –
4 | CCCCNc1ccc(C(=O)OCCN(C)C)cc1 | inactive | inactive | inactive | inactive | inactive | inactive | inactive | – | – | inactive | – | inactive | inactive | – | – | – | – | – | – | –
5 | COC(=O)[C@@H]1[C@H]2C[C@H]3c4[nH]c5ccccc5c4CCN3C[C@@H]2CC[C@@H]1O | inactive | inactive | inactive | inactive | inactive | – | inactive | inactive | – | inactive | inactive | – | inactive | inactive | inactive | inactive | inactive | inactive | inactive | –
6 | COc1nccnc1NS(=O)(=O)c1ccc(N)cc1 | inactive | – | inactive | inactive | inactive | inactive | inactive | inactive | inactive | inactive | inactive | inactive | inactive | – | – | – | inactive | – | – | inactive
7 | COc1ccc2c(c1OC)C(=O)O[C@@H]2[C@H]1c2c(cc3c(c2OC)OCO3)CCN1C | 11.9 µM (active) | inactive | – | – | – | – | 29.8 µM (active) | – | – | inactive | inactive | inactive | – | – | – | – | inactive | – | inactive | –
8 | CCCCCCOC(=O)CC | – | inactive | inactive | inactive | inactive | inactive | inactive | inactive | inactive | inactive | inactive | inactive | inactive | inactive | inactive | inactive | – | inactive | inactive | inactive
9 | C=Cc1ccccn1 | inactive | – | inactive | inactive | inactive | inactive | inactive | inactive | inactive | inactive | – | – | inactive | – | – | – | – | – | – | inactive
10 | O=C1CCCC(=O)O1 | inactive | – | inactive | inactive | inactive | inactive | inactive | – | inactive | – | inactive | – | inactive | inactive | inactive | inactive | – | – | inactive | inactive
11 | CC(=O)c1ccc2c(c1)Cc1ccccc1-2 | – | inactive | inactive | inactive | inactive | 54.5 µM (active) | inactive | inactive | inactive | inactive | – | – | inactive | – | 24.4 µM (active) | – | 7.7 µM (active) | inactive | inactive | inactive
12 | CCCCCCCCC1CCC(=O)O1 (stereo not given) | inactive | – | inactive | inactive | inactive | inactive | inactive | inactive | – | inactive | inactive | inactive | inactive | inactive | – | – | – | – | inactive | inactive
13 | CCCOC(=O)C(C)O (stereo not given) | – | inactive | inactive | – | – | inactive | inactive | inactive | inactive | inactive | inactive | – | inactive | inactive | inactive | inactive | – | inactive | inactive | inactive
14 | CC1=CCC(C(C)C)=CC1 | inactive | inactive | inactive | inactive | inactive | inactive | – | – | – | inactive | inactive | inactive | – | inactive | inactive | inactive | inactive | inactive | inactive | –
15 | O=C(Nc1ccc(Cl)c(Cl)c1)C1CC1 | inactive | – | inactive | inactive | inactive | 29.8 µM (active) | inactive | inactive | inactive | – | inactive | inactive | inactive | inactive | – | 21.1 µM (active) | 15 µM (active) | – | inactive | –
16 | ClCCCl | – | inactive | inactive | inactive | inactive | inactive | – | inactive | inactive | inactive | inactive | – | inactive | inactive | inactive | inactive | inactive | inactive | inactive | inactive
17 | COc1cc2c(cc1OC)[C@@H]1CC(=O)[C@@H](CC(C)C)CN1CC2 | – | – | inactive | – | inactive | – | inactive | – | inactive | inactive | inactive | inactive | inactive | inactive | inactive | inactive | inactive | inactive | inactive | inactive
18 | O=P(O)(O)OP(=O)(O)O | inactive | inactive | inactive | – | – | – | inactive | – | – | inactive | – | inactive | – | – | – | – | – | – | – | –
19 | O=C(c1ccc(O)cc1)c1ccc(O)c(O)c1O | inactive | – | inactive | inactive | – | 61.4 µM (active) | – | inactive | – | inactive | inactive | inactive | inactive | – | – | – | inactive | – | inactive | inactive
20 | C=CCCCCCCCCCCCC | inactive | – | inactive | inactive | inactive | inactive | – | – | inactive | inactive | inactive | – | inactive | – | – | – | – | – | inactive | inactive
21 | NCCN1CCOCC1 | inactive | – | inactive | inactive | inactive | inactive | – | – | – | inactive | inactive | inactive | inactive | – | – | – | inactive | – | – | inactive
22 | CC1(CO)CN(c2ccccc2)NC1=O (stereo not given) | inactive | inactive | inactive | inactive | inactive | – | inactive | – | – | inactive | inactive | inactive | inactive | – | – | – | – | – | inactive | –
23 | CCCCCCOc1ccccc1C(N)=O | inactive | inactive | inactive | inactive | inactive | – | inactive | inactive | inactive | inactive | inactive | inactive | inactive | inactive | – | 33.5 µM (active) | – | – | inactive | –
24 | Cc1ccc(S(=O)(=O)O)c(C)c1 | inactive | inactive | inactive | inactive | inactive | – | inactive | inactive | inactive | inactive | inactive | inactive | – | inactive | inactive | inactive | inactive | inactive | inactive | –
25 | CC(=O)Nc1ccc(S(=O)(=O)Nc2ccc([N+](=O)[O-])cc2)cc1 | – | inactive | – | inactive | inactive | inactive | inactive | inactive | inactive | inactive | inactive | – | inactive | inactive | inactive | inactive | – | inactive | inactive | inactive
26 | COCCOC(=O)C1=C(C)NC(C)=C(C(=O)OC(C)C)C1c1cccc([N+](=O)[O-])c1 (stereo not given) | inactive | inactive | inactive | inactive | inactive | – | inactive | – | inactive | inactive | inactive | inactive | inactive | inactive | inactive | inactive | – | – | – | –
27 | Cc1cc(NC(=O)C2=C(O)c3ccccc3S(=O)(=O)N2C)no1 | inactive | – | inactive | inactive | inactive | inactive | inactive | – | – | inactive | inactive | inactive | inactive | – | – | – | inactive | – | inactive | inactive
28 | OC[C@H](Cc1cccc(O)c1)[C@H](CO)Cc1cccc(O)c1 | inactive | inactive | inactive | inactive | inactive | inactive | inactive | inactive | inactive | inactive | inactive | inactive | inactive | – | – | – | – | – | inactive | –
